Compounds with a hit are over-represented: about 6.9% of the library has one in this group of screens.
MCF10A rereplic: DNA re-replication induction in MCF 10a cells; MCF 10A DNA re-replication, Hoechst nuclear intensity, 48 h; Potency, µM (series often up to 46.1 µM), most hits filed as activators; actives 2.9% (n = 350,000); AID 624296; note: nearly all actives have a fitted effect of over 50% in size
KB-3-1 tox: kills parental KB-3-1 adenocarcinoma cells | Potency, µM (series often up to 46.1 µM), most hits filed as cytotoxic | actives 1.4% (n = 400,000) | KB-3-1 viability, CellTiter-Glo ATP luminescence, 72 h; note: nearly all actives have a fitted effect of over 60% in size
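Parental KB-3-1 viability, qHTS format: 72 h compound exposure, 37 °C; CellTiter-Glo; media-only wells and DMSO plates as controls; concentration-effect fits on corrected data.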
SW480 rerep: induces DNA re-replication in SW480 colon adenocarcinoma cells; SW480 DNA re-replication, Hoechst DNA content imaging, 48 h; Potency, µM (top dose mostly 46.1 µM), most hits filed as activators; AID 624297; actives 1.8% (n = 340,000); note: nearly all actives have a fitted effect of over 55% in size
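Per well, 250 cells were exposed to pinned compound for 48 hr. Nuclear DNA was visualised with Hoechst (40 min, 37 C) and total object intensity recorded by fluorescence scanning.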
Giardia killer: Giardia lamblia killing; Giardia lamblia trophozoite viability; actives 0.15% (n = 340,000); activity change, % at 7.66 µM, hits read low; AID 540267; in the data active = activity change below about -80%; inconclusive = between about -30% and that limit;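 note: parasites exposed to compound for two days anaerobically before the ATP read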
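Compounds were tested on trophozoites seeded at 100 cells/well and held 48 hrs at 37 deg C anaerobically. An ATP-based luminescent kit measured the remaining live cells.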
ASM inhibitor: blocks human secretory acid sphingomyelinase. placental ASM, HMU-PC fluorogenic substrate, 60 min. Potency, µM (doses to about 57.5 µM), most hits filed as inhibitors. actives 0.006% (n = 340,000). AID 504937
Target sequence (P17405 47-631 limits assumed): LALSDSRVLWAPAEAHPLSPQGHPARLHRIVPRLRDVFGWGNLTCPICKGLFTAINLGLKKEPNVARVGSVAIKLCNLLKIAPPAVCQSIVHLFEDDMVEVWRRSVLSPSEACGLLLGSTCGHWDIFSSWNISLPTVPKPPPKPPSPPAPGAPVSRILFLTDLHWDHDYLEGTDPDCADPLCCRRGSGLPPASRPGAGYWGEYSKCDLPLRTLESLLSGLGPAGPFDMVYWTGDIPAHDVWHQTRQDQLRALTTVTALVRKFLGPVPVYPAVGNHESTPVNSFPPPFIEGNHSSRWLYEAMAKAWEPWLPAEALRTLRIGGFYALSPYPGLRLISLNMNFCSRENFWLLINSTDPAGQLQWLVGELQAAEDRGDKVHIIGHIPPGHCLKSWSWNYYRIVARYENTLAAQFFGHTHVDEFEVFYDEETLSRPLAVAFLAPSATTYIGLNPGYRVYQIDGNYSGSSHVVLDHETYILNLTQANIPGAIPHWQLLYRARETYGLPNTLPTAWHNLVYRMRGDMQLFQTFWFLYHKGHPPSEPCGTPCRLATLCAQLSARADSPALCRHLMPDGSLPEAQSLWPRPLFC
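Human placenta-derived ASM preincubated with compound 10 min at room temperature, then reacted with 9 uM (final) fluorogenic HMU-PC substrate for 60 min at 37 C. Stop solution raises pH to 10; fluorescence read at Ex 386/Em 447 nm.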
KB-V1 MDR tox: kills drug-selected multidrug resistant KB-V1 cells; Potency, µM (top dose mostly 46.1 µM), most hits filed as cytotoxic; AID 1347076; actives 3.4% (n = 400,000); KB-V1 MDR cells viability, CellTiter-Glo, 72 h; note: nearly all actives have a fitted effect of over 60% in size
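Following 72 h at 37 degrees C with compound, KB-V1 cell viability was read by CellTiter-Glo luminescence, medium being phenol-red-free DMEM plus 10% FBS; concentration-response parameters came from normalized, curve-fitted qHTS data.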
Hits are given with their value. Unless noted, calls come from the whole dose curve; as a rule, active = well fitted curve in the direction sought with a large enough effect; inconclusive = small, poorly fitted or top-dose-only effect, or another doubt; inactive = no such curve, though single readings can be large; an effect the other way counts as inactive or inconclusive.

Screening c1ccc2c(c1)c1c(c3ccccc32)CN2CCCC2C1 (centres undefined) returned MCF10A rereplic inconclusive, KB-3-1 tox inconclusive, SW480 rerep 18.4µM, Giardia killer inactive, ASM inhibitor inactive and KB-V1 MDR tox 16.4µM.
Screening CCc1ccccc1N1C(=O)N(Cc2cccc(Cl)c2)c2ccccc2S1(=O)=O returned KB-3-1 tox inconclusive and KB-V1 MDR tox inactive.
COc1ccc2nc(N=NC3=C(O)CC(C)(C)CC3=O)sc2c1 was read as MCF10A rereplic inactive, KB-3-1 tox inconclusive, SW480 rerep 2.1µM, Giardia killer inactive, ASM inhibitor inactive and KB-V1 MDR tox inactive.
`COc1ccc2nc(N=Nc3ccc(O)c4ccccc34)sc2c1` gave MCF10A rereplic 8.2µM, KB-3-1 tox inconclusive, SW480 rerep inconclusive, Giardia killer inactive, ASM inhibitor inactive and KB-V1 MDR tox inconclusive.
Screening Cc1cc(=O)oc(C)c1C(=O)OCC(=O)c1ccccc1 returned MCF10A rereplic inactive, KB-3-1 tox inactive, SW480 rerep inactive, Giardia killer inactive, ASM inhibitor inactive and KB-V1 MDR tox inactive.
`COc1ccc(C2=NN(C(=O)c3ccccc3)C(c3ccc(OC)c(OC)c3)C2)cc1OC` (centres undefined) gave MCF10A rereplic inactive, KB-3-1 tox inactive, SW480 rerep inactive, Giardia killer inactive, ASM inhibitor inactive and KB-V1 MDR tox inactive.
Screening COc1ccc(CNC(=O)CC2C[C@H](C(=O)N3CCCCC3)[C@@]3(C)c4[nH]c5ccccc5c4CCN3C2=O)cc1OC (some centres undefined) returned MCF10A rereplic inactive, KB-3-1 tox inactive, SW480 rerep inactive, Giardia killer inactive, ASM inhibitor inactive and KB-V1 MDR tox inactive.
For COc1cccc(CNC(=O)c2cccn2-c2nnc(N3CCCC3)s2)c1 the results were KB-3-1 tox inactive and KB-V1 MDR tox inactive.
For CCCOc1ccc(C(=O)Nc2ccc3oc(-c4ccc(N(C)C)cc4)nc3c2)cc1 the results were KB-3-1 tox inactive and KB-V1 MDR tox inactive.
Screening COC(=O)[C@@]12C[C@@H](CC(=O)NCc3cccc4ccccc34)C(=O)N(Cc3ccco3)C1=CCC(C)(C)C2 returned KB-3-1 tox inactive and KB-V1 MDR tox 21µM.
CCOc1ccccc1NC(=O)CSc1nnnn1-c1ccccc1 was read as MCF10A rereplic inactive, KB-3-1 tox inactive, SW480 rerep inactive, Giardia killer inactive, ASM inhibitor inactive and KB-V1 MDR tox 9.2µM.
`COCCNC(=O)[C@@H]1CCCN1C(=O)C1CCN(S(=O)(=O)c2ccc(C)cc2)CC1` gave MCF10A rereplic inactive, KB-3-1 tox inactive, SW480 rerep inactive, Giardia killer inactive, ASM inhibitor inactive and KB-V1 MDR tox inactive.
Cc1cc(NC(=O)/C=C/c2ccc(Cl)cc2)no1 was read as MCF10A rereplic inactive, KB-3-1 tox inactive, SW480 rerep 6.5µM, Giardia killer inactive, ASM inhibitor inactive and KB-V1 MDR tox inactive.
`Cc1ccc(/C=C2\SC(=O)N(CCC(=O)N3CCN(C)CC3)C2=O)cc1` gave MCF10A rereplic 13µM, KB-3-1 tox inactive, SW480 rerep inactive, Giardia killer inactive, ASM inhibitor inactive and KB-V1 MDR tox inconclusive.
COc1ccc(-n2c(=O)c3c4c(sc3n3cnnc23)CC(C)CC4)cc1 (centres undefined) was read as MCF10A rereplic inactive, KB-3-1 tox inactive, SW480 rerep inactive, Giardia killer inactive, ASM inhibitor inactive and KB-V1 MDR tox inactive.
`CCOC(=O)CNC(=O)C1(/C=C/c2ccccc2)CC(=O)N1c1ccc(OC)cc1` (centres undefined) gave MCF10A rereplic inactive, KB-3-1 tox inactive, SW480 rerep inactive, Giardia killer inactive, ASM inhibitor inactive and KB-V1 MDR tox inactive.
Screening Cc1ccc(CNC(=O)CSc2ncc3c(n2)-c2ccc(Cl)cc2N(Cc2ccccc2)S3(=O)=O)cc1 returned KB-3-1 tox inactive and KB-V1 MDR tox inactive.
For CC1CCCCC1NC(=O)/C(C#N)=C/c1ccccc1F (centres undefined) the results were MCF10A rereplic 15µM, KB-3-1 tox inactive, SW480 rerep inconclusive, Giardia killer inactive, ASM inhibitor inactive and KB-V1 MDR tox inactive.
`CCn1c(/C=C/c2c[nH]c3ccccc23)nc2ccccc2c1=O` gave MCF10A rereplic 21µM, KB-3-1 tox inactive, SW480 rerep inconclusive, Giardia killer inactive, ASM inhibitor inactive and KB-V1 MDR tox inactive.
`O=C(NCc1ccccc1Cl)c1cnc(N2CCCCC2)c2ccccc12` gave KB-3-1 tox inactive and KB-V1 MDR tox inactive.
Cc1cc(NC(=O)CSc2nnc(-c3ccoc3C)o2)no1 was read as MCF10A rereplic inactive, KB-3-1 tox inactive, SW480 rerep 21µM, Giardia killer inactive, ASM inhibitor inactive and KB-V1 MDR tox inactive.
For CCS/C(N)=N/N=C/c1cc(C)ccc1O the results were MCF10A rereplic inactive, KB-3-1 tox inactive, SW480 rerep inconclusive, Giardia killer inactive, ASM inhibitor inactive and KB-V1 MDR tox inactive.
Screening CCOc1ccc(-c2noc(CSc3nnc(Cc4ccccc4)n3-c3cccc(C)c3)n2)cc1 returned KB-3-1 tox inactive and KB-V1 MDR tox inconclusive.
`COc1nc(Nc2cccc(C)c2)nc(N2CCCCC2)n1` gave MCF10A rereplic inconclusive, KB-3-1 tox inactive, SW480 rerep inactive, Giardia killer inactive, ASM inhibitor inactive and KB-V1 MDR tox inconclusive.
For CCOC(=O)N1CCC(NC(=O)CCc2c(C)nc3c(c(C)nn3C(C)(C)C)c2C)CC1 the results were MCF10A rereplic inactive, KB-3-1 tox inconclusive, SW480 rerep inactive, Giardia killer inactive, ASM inhibitor inactive and KB-V1 MDR tox 3.66µM.
For Cc1cc(C)n(CC(O)Cn2c3ccccc3c3ccccc32)n1 (centres undefined) the results were MCF10A rereplic inconclusive, KB-3-1 tox inactive, SW480 rerep inactive, Giardia killer inactive, ASM inhibitor inactive and KB-V1 MDR tox inactive.
O=C(N/N=C/c1cccc(O)c1)c1ccc(NC(=O)C2CCCCC2)cc1 was read as MCF10A rereplic inactive, KB-3-1 tox inactive, SW480 rerep inactive, Giardia killer inactive, ASM inhibitor inactive and KB-V1 MDR tox inactive.
`COc1ccc2c(CN(C)c3ccccc3)cc(=O)oc2c1` gave MCF10A rereplic inactive, KB-3-1 tox inactive, SW480 rerep inactive, Giardia killer inactive, ASM inhibitor inactive and KB-V1 MDR tox 18µM.
CCCCCCCCOC(=O)C1=C(C)Nc2nnnn2C1c1cccs1 (centres undefined) was read as MCF10A rereplic inconclusive, KB-3-1 tox inconclusive, SW480 rerep inactive, Giardia killer inactive, ASM inhibitor inactive and KB-V1 MDR tox 15µM.
CCCCCCCCN1C(=O)[C@H](CC(=O)NCc2ccc(OC)c(OC)c2)C[C@@]2(C(=O)OC)CC(C)(C)CC=C12 was read as KB-3-1 tox inconclusive and KB-V1 MDR tox 20.6µM.
